Measurements: PubChem BioAssay (Tox21)
Results filed as inconclusive are left out. The source made the active and inactive calls. Unless noted, the call rests on the fitted dose curve; in most records, active means well fitted curve in the direction sought with a large enough effect in the repeat runs; inconclusive means weak or mixed curves; inactive means no such curve, though single readings can be large; an effect the other way counts as inactive or inconclusive.

Assays:
[1] = qHTS RealTime-Glo MT Cell Viability Assay in HEK293 cells - 0 hour (AID 1224880); further: top concentration of the series differs between compounds; nearly all actives have a fitted effect of over 45% in size
In short: (§1)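 Nonlytic bioluminescent viability monitoring. HEK293 at 600 cells/well with reagent; 5 h settle; compound transfer by pintool; plates held at 37 C and read at set time points.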

[2] = A CellTox Green Cytotoxicity Assay to monitor cytotoxicity in HEK293 cells - 32 hour (AID 1224881); further: nearly all actives have a fitted effect of over 40% in size
In short: (§2)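 Cytotoxicity was tracked continuously in HEK293 cells by a DNA-binding dye excluded from viable cells. Compounds were transferred in DMSO 5 h after seeding; fluorescence was recorded at intervals up to 40 h.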

[3] = A CellTox Green Cytotoxicity Assay to monitor cytotoxicity in HepG2 cells - 0 hour (AID 1224882); further: nearly all actives have a fitted effect of over 35% in size
In short: (§3)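 Real-time, homogeneous cytotoxicity readout: dead-cell DNA staining by CellTox Green in HepG2 monolayers, fluorescence measured at timed intervals up to 40 h of continuous compound exposure.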

[4] = A CellTox Green Cytotoxicity Assay to monitor cytotoxicity in HepG2 cells - 32 hour (AID 1224883); further: nearly all actives have a fitted effect of over 50% in size; further: potency means the concentration at half of the fitted maximal effect
In short: as §3

[5] = A CellTox Green Cytotoxicity Assay to monitor cytotoxicity in HEK293 cells - 8 hour (AID 1224884); further: nearly all actives have a fitted effect of over 35% in size
In short: as §2

[6] = qHTS RealTime-Glo MT Cell Viability Assay in HEK293 cells - 24 hour (AID 1224886); further: nearly all actives have a fitted effect of over 50% in size; further: potency means the concentration at half of the fitted maximal effect; on activity change, negative = cytotoxicity: top concentration of the series differs between compounds
In short: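 Quantitative high-throughput screen of the Tox21 10K library in HEK293: cells and RealTime-Glo reagents plated together, compound added at 5 h, luminescence monitored through 40 h at 37 C.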

[7] = qHTS RealTime-Glo MT Cell Viability Assay in HEK293 cells - 8 hour (AID 1224887); further: nearly all actives have a fitted effect of over 50% in size; further: potency means the concentration at half of the fitted maximal effect; on activity change, negative = cytotoxicity: top concentration of the series differs between compounds
In short: as §1

[8] = A CellTox Green Cytotoxicity Assay to monitor cytotoxicity in HEK293 cells - 16 hour (AID 1224888); further: nearly all actives have a fitted effect of over 35% in size
In short: as §2

[9] = A CellTox Green Cytotoxicity Assay to monitor cytotoxicity in HepG2 cells - 8 hour (AID 1224890); further: nearly all actives have a fitted effect of over 45% in size
In short: as §3

[10] = qHTS assay to identify small molecule antagonists of the estrogen receptor alpha (ER-alpha) signaling pathway using the BG1 cell line in the presence of 0.1 nM 17-beta-estradiol - cell viability counter screen (AID 1259241); further: nearly all actives have a fitted effect of over 40% in size
In short: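 The cell line endogenously expresses full-length ER-alpha and carries four EREs driving luciferase. Cells are cultured 5 days hormone-free, treated 22 hr with compounds and 0.1 nM estradiol, then viability is read by fluorescence.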

[11] = qHTS assay to identify small molecule antagonists of the androgen receptor (AR) signaling pathway using the MDA cell line in the presence of 0.5 nM R1881 - cell viability counter screen (AID 1259242); further: nearly all actives have a fitted effect of over 45% in size; further: potency means the concentration at half of the fitted maximal effect
In short: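 Cytotoxicity toward MDA-kb2 cells is measured by CellTiter-Fluor live-cell protease fluorescence after 16 hr compound exposure at 37C in the presence of 0.5 nM R1881 stimulator.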

[12] = molecular target: Estrogen receptor (Homo sapiens) (UniProt P03372); assay: qHTS assay to identify small molecule antagonists of the estrogen receptor alpha (ER-alpha) signaling pathway using the BG1 cell line in the presence of 0.1 nM 17-beta-estradiol (AID 1259244); further: nearly all actives have a fitted effect of over 50% in size; further: potency means the concentration at half of the fitted maximal effect
In short: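 After 5 days in hormone-depleted medium (charcoal-stripped serum, no phenol red), VM7Luc4E2 cells were seeded, incubated 24 h, then co-treated with compound and 0.1 nM (final) estradiol for 22 h before luminescence detection.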

[13] = qHTS assay to identify small molecule phospholipidosis (PLD) inducers (AID 1259344; active means well fitted curve in the direction sought with a large enough effect; an effect the other way counts as inactive or inconclusive)
In short: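 HepG2 cells, 900/well, treated with compound plus LipidTOX Red for 24 h at 37 C; amiodarone positive and DMSO negative controls. Fixed with paraformaldehyde/Hoechst, then high-content imaging scored LipidTOX pit count and integrated intensity per well and per cell.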

[14] = qHTS assay to identify small molecule HDAC inhibitors (AID 1259364); further: top concentration of the series differs between compounds; nearly all actives have a fitted effect of over 45% in size
In short: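 Homogeneous cell-based luminescent assay of endogenous class I/II HDAC activity; HCT-116 cells, 2 h compound exposure, 30 min HDAC-Glo development at RT.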

[15] = qHTS assay to identify small molecule HDAC inhibitors - cell viability counter screen (AID 1259365)
In short: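 Viability readout: CellTiter-Glo luminescence. Wild-type HCT-116 cells, 2hr compound treatment following overnight attachment at 37 C.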

[16] = qHTS assay to identify small molecule agonists of the sonic hedgehog signaling (Shh) pathway - cell viability counter screen (AID 1259366); further: nearly all actives have a fitted effect of over 50% in size
In short: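 Viability measured fluorometrically (CellTiter-Fluor, 1hr, 37C) in 3T3 Gli1-Luc reporter cells after 23hr compound exposure within a 24hr incubation at 37C/5% CO2.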

[17] = qHTS assay to identify small molecule antagonists of the sonic hedgehog signaling (Shh) pathway - cell viability counter screen (AID 1259367); further: nearly all actives have a fitted effect of over 55% in size
In short: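 NIH/3T3-derived Gli1-Luc reporter cells, 2,000/well, plated 4 hr before compound addition, then stimulated with conditioned medium for 24 hr at 37C. Viability measured in the same wells by CellTiter-Fluor fluorescence, reagent added at 23 hr for 1 hr.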

[18] = qHTS RealTime-Glo MT Cell Viability Assay in HepG2 cells - 0 hour (AID 1224889); further: nearly all actives have a fitted effect of over 50% in size
In short: (§4)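 Compound treatment began 5 h after plating HepG2 cells (600/well) with NanoLuc luciferase and prosubstrate. Plates stayed at 37 C for 40 h; luminescence was captured at six time points, 0 h through 40 h.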

[19] = qHTS RealTime-Glo MT Cell Viability Assay in HepG2 cells - 16 hour (AID 1224885); further: nearly all actives have a fitted effect of over 50% in size
In short: as §4

[20] = molecular target: Androgen receptor (Homo sapiens) (UniProt P10275); assay: qHTS assay to identify small molecule antagonists of the androgen receptor (AR) signaling pathway using the MDA cell line in the presence of 0.5 nM R1881 (AID 1259243); further: nearly all actives have a fitted effect of over 50% in size
In short: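 Steps: seed MDA-kb2 cells, incubate 5 hr at 37C; pin-transfer compounds in DMSO; add R1881 to 0.5 nM final; incubate 16 hr; add ONE-Glo, wait 30 min at room temperature; read luminescence.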
On the % scale 0 is the no-effect control and ±100 the full control effect.

Estrogen receptor (Homo sapiens), sequence (P03372 whole entry, looked up): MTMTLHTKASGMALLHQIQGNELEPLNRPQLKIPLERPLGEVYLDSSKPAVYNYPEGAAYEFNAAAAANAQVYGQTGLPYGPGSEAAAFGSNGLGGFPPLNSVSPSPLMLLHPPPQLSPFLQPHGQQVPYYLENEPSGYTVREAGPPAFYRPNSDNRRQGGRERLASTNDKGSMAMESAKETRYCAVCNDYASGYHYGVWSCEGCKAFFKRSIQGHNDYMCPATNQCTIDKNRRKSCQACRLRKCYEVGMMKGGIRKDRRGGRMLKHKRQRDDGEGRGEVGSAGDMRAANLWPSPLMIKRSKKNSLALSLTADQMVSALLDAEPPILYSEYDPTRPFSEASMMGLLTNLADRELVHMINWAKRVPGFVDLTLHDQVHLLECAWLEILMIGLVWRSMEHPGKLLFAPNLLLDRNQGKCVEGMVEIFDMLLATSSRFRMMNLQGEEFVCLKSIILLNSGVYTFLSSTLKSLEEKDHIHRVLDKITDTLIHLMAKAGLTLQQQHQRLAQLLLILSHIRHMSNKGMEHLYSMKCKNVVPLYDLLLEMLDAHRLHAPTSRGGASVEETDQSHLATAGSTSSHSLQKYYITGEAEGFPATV
Androgen receptor (Homo sapiens), sequence (P10275 whole entry, looked up): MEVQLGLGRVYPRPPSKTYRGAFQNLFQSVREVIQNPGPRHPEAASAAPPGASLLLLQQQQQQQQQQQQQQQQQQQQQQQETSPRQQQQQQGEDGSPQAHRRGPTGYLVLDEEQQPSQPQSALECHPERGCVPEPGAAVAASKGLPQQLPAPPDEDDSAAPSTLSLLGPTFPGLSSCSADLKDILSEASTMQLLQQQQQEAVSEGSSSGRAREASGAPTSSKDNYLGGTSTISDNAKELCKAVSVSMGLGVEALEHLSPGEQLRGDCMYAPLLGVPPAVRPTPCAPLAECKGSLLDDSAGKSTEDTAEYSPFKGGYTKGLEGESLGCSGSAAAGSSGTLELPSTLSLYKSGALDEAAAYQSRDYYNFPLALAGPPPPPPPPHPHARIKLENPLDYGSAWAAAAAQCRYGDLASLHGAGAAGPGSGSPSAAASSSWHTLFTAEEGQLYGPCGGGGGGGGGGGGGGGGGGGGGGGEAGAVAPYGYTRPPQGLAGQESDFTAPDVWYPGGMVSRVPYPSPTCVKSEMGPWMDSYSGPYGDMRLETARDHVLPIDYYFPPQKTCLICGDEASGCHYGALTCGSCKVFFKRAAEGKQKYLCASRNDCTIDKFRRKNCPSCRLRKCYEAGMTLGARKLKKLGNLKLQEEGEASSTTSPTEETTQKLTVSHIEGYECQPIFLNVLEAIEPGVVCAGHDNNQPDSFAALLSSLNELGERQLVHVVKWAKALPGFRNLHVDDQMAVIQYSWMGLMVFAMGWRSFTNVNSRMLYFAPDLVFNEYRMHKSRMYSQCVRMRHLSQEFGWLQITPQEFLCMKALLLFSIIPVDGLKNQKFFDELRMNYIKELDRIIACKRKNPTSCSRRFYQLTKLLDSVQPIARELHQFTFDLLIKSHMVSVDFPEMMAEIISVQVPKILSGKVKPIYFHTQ

CCc1nn(CCCN2CCN(c3cccc(Cl)c3)CC2)c(=O)n1CCOc1ccccc1
active: Potency [6] 8.49 µM | Potency [7] 10.7 µM | Potency [11] 26.6 µM | Potency [12] 11.9 µM
inactive: Potency [1] | Potency [2] | Potency [3] | Potency [4] | Potency [5] | Potency [8] | Potency [9] | Potency [10] | outcome [13] | Potency [14] | Potency [15] | Potency [16] | Potency [17]

CCC(=O)Oc1ccc(/C(CC)=C(\CC)c2ccc(OC(=O)CC)cc2)cc1
active: Potency [6] 21.9 µM
inactive: Potency [1] | Potency [2] | Potency [3] | Potency [4] | Potency [5] | Potency [8] | Potency [18] | Potency [9] | Potency [10] | Potency [11] | Potency [14] | Potency [15] | Potency [16]

CCCCCCCCCCCCCCCCBr
inactive: activity change, negative = cytotoxicity [1] 6.45% [at 15.8 µM] | cytotoxicity increase [2] 0.813% [at 15.8 µM] | cytotoxicity [3] -3.37% [at 15.8 µM] | cytotoxicity increase [4] -8.22% [at 15.8 µM] | activity change, negative = cytotoxic [19] 2.39% [at 15.8 µM] | activity change, negative = cytotoxicity [6] 6% [at 15.8 µM] | activity change, negative = cytotoxicity [7] 3.99% [at 15.8 µM] | activity change [8] 2.24% [at 15.8 µM, hits give high values] | activity change, negative = cytotoxicity [18] 6.9% [at 15.8 µM] | cytotoxicity increase [9] -4.5% [at 15.8 µM] | activity change, negative = cytotoxicity [10] 1.42% [at 19 µM] | viability change, negative = cytotoxic [11] 2.08% [at 19 µM] | activity change, negative = inhibition [12] 3% [at 19 µM] | activity change, negative = inhibition [14] 4.52% [at 19 µM] | activity change, negative = cytotoxicity [15] 1.54% [at 19 µM] | viability change, negative = cytotoxic [16] -1.13% [at 19 µM] | viability change, negative = cytotoxic [17] -2.38% [at 19 µM]

C[N+]1(C)CCC(=C(c2ccccc2)c2ccccc2)CC1
inactive: Potency [1] | Potency [2] | Potency [3] | Potency [4] | Potency [5] | Potency [19] | Potency [7] | Potency [8] | Potency [18] | Potency [10] | Potency [11] | outcome [13] | Potency [14] | Potency [15] | Potency [16] | Potency [17]

CCC(Cc1ccccc1)(C(=O)c1ccc(N2CCOCC2)cc1)N(C)C (stereo not drawn)
inactive: Potency [1] | Potency [2] | Potency [3] | Potency [4] | Potency [5] | Potency [19] | Potency [8] | Potency [18] | Potency [9] | Potency [10] | Potency [14] | Potency [15] | Potency [16] | Potency [17]

O=C(CCCCCCC(=O)Nc1ccccc1)NO
inactive: Potency [1] | Potency [2] | Potency [3] | Potency [8] | Potency [18] | Potency [9] | Potency [10] | Potency [11] | outcome [13]
active: Potency [4] 2.68 µM | Potency [6] 2.39 µM | Potency [12] 3.35 µM

Cc1ccc(S)cc1
inactive: Potency [1] | Potency [2] | Potency [3] | Potency [5] | Potency [6] | Potency [7] | Potency [8] | Potency [18] | Potency [10] | Potency [11] | Potency [14] | Potency [15] | Potency [16] | Potency [17]
active: Potency [4] 17.4 µM

CCCCCCOC(=O)C(C)C
inactive: Potency [1] | Potency [2] | Potency [3] | Potency [4] | Potency [19] | Potency [6] | Potency [7] | Potency [8] | Potency [18] | Potency [9] | Potency [10] | Potency [11] | Potency [14] | Potency [15] | Potency [16] | Potency [17]

CCCCCCCCSCCO
active: Potency [4] 43.6 µM
inactive: Potency [1] | Potency [2] | Potency [3] | Potency [5] | Potency [19] | Potency [7] | Potency [8] | Potency [18] | Potency [9] | Potency [10] | Potency [11] | Potency [20] | Potency [14] | Potency [15] | Potency [16] | Potency [17]
